The panel holds about 79,000 compounds, 15% with a hit somewhere; the sample as a whole holds those more often. Values without a mark were called inactive. Active and inactive are the calls of the source. No stated cut-off is given here; in the data, active means growth inhibition above about 70%; inactive means the rest.
assay: NCI Yeast Anticancer Drug Screen. Data for the rad14 strain (AID 159);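 further: 0% = growth of vehicle-treated control cultures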; conditions: S. cerevisiae rad14 strain growth inhibition; at 11.0 µM; stronger effect = higher value
Procedure, shortened: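 DNA repair-defective yeast, compound-exposed; % growth inhibition derived by comparison with vehicle-treated controls.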

Which growth inhibition does the source give for `CN(C)c1ccc(C2CC(C)(O)Oc3cc4c(cc32)OCO4)cc1` (stereo not given) here?
Its growth inhibition is 9%.

Which growth inhibition does the source give for `O=P(NC1CCCCC1)(OCc1ccccc1)OCc1ccccc1` here?
Its growth inhibition is 4%.

For `COc1oc(C(=O)NC2CCCCC2)c(-c2ccc(Cl)cc2)c1S(=O)(=O)c1ccccc1`, which growth inhibition is on record?
Its growth inhibition is 23%.

Which growth inhibition does the source give for `C[Si](C)(C)/C=C/CCNC(C#N)c1ccccc1` (stereo not given) here?
Its growth inhibition is 37%.

Which growth inhibition does the source give for `CN(C)CCOC1(Cc2ccc(F)cc2)CCC(C(C)(C)C)CC1` (stereo not given) here?
Its growth inhibition is 10%.

For `CC1(C)CC(=O)C(/C=N/c2nc(-c3ccccc3)cs2)=C(O)C1`, which growth inhibition is on record?
Its growth inhibition is 17%.

Which growth inhibition does the source give for `CC(=O)Nc1ccc2c(c1)Cc1cc(N=C3C=CC(=O)O3)ccc1-2` here?
Its growth inhibition is 84% (active).

For `O=C1C=C(Cl)C(=O)C(c2ccc(Cl)cc2)=C1`, which growth inhibition is on record?
The growth inhibition was 42%.

Which growth inhibition does the source give for `CNCCCNc1c2ccccc2nc2cccc([N+](=O)[O-])c12` here?
Its growth inhibition is 96% (active).

Which growth inhibition does the source give for `CCCCCCCCCCCC(O)S(=O)(=O)O` (stereo not given) here?
Its growth inhibition is 2%.

For `CC(C)OC(=O)c1ccc(CCc2cc(O)c(Br)cc2O)cc1`, which growth inhibition is on record?
Its growth inhibition is 75% (active).

Which growth inhibition does the source give for `CCc1cc(O)c(Cl)c(C)c1Cl` here?
The growth inhibition was -8%.

For `C(=Nc1ccc(-c2cc(-c3ccccc3)nc3ccc4ccccc4c23)cc1)c1ccccc1`, which growth inhibition is on record?
The growth inhibition was 21%.

With `CSc1nc(C)c(CCOC(C)=O)c(N=P(c2ccccc2)(c2ccccc2)c2ccccc2)n1` as the molecule, how does the growth inhibition read?
Its growth inhibition is -4%.

With `CS(=O)(=O)SCc1ccc([N+](=O)[O-])cc1` as the molecule, how does the growth inhibition read?
The growth inhibition was 69%.

With `COC1=C(OC)C(=O)C(Sc2ccc3ccccc3c2)=CC1=O` as the molecule, how does the growth inhibition read?
The growth inhibition was 64%.

For `COc1nc2c(c(=O)n1C)N=C(c1ccccc1)[C@H](C(CC(=O)c1ccccc1)c1ccccc1)C(c1ccccc1)N2` (stereo not given in full), which growth inhibition is on record?
The growth inhibition was -1%.

Which growth inhibition does the source give for `Nc1cc(N)c(N=Nc2cccc3c(S(=O)(=O)O)cccc23)cc1N=Nc1cc([N+](=O)[O-])ccc1O` here?
The growth inhibition was -19%.

For `Nc1ccc(F)cc1S`, which growth inhibition is on record?
Its growth inhibition is -14%.

For `COc1cc(C2SCC(=O)N2c2ccc(-c3ccc(-n4c(-c5ccccc5)nc5ccccc5c4=O)cc3)cc2)ccc1O` (stereo not given), which growth inhibition is on record?
The growth inhibition was 2%.

Which growth inhibition does the source give for `Nc1ncnc2c1ncn2C1OC(CO)CC1O` (stereo not given) here?
The growth inhibition was 27%.

With `COc1cc(CSc2ccc(O)cc2)cc(O)c1O` as the molecule, how does the growth inhibition read?
The growth inhibition was 5%.

For `CNC(=O)OCc1c(COC(=O)NC)c2n(c1C)-c1ccc(OC)cc1CCC2`, which growth inhibition is on record?
Its growth inhibition is -23%.

Which growth inhibition does the source give for `O=C(NNc1ccccc1)c1ccc(Cl)c(Cl)c1` here?
Its growth inhibition is 3%.

Which growth inhibition does the source give for `Cc1ccc(CC2(OCCN(C)C)CCC(C(C)(C)C)CC2)cc1` (stereo not given) here?
Its growth inhibition is 15%.

With `C[C@]12CC[C@H](O)CC1=CC[C@@H]1C2CC[C@]2(C)C(=O)NC(=O)CC12` (stereo not given in full) as the molecule, how does the growth inhibition read?
Its growth inhibition is -38%.

Which growth inhibition does the source give for `CCCC/C=C/C(C)(C(=O)OCC)C(=O)OCC` here?
The growth inhibition was -1%.

For `CCc1c(Cl)c(C)cc(O)c1Cl`, which growth inhibition is on record?
The growth inhibition was -19%.

Which growth inhibition does the source give for `O=C(/C=C(/c1ccccc1)N1CCCCC1)c1ccccc1` here?
Its growth inhibition is 9%.

With `CCCC(=O)Oc1ccc(/C=N/NC(N)=S)nc1` as the molecule, how does the growth inhibition read?
The growth inhibition was -17%.

Which growth inhibition does the source give for `CCc1nc2ccc(NCCN(C)C)c3c(=O)c4ccccc4n1c23` here?
Its growth inhibition is 35%.

For `Cc1sc2ccc3ccccc3c2[n+]1C`, which growth inhibition is on record?
Its growth inhibition is -29%.

With `COc1c(O)c(C=O)c(Br)c(C=O)c1O` as the molecule, how does the growth inhibition read?
Its growth inhibition is 11%.

For `Cc1ccc(Cl)cc1NC(=O)OCCN(C)C(=O)Nc1cc(Cl)ccc1C`, which growth inhibition is on record?
Its growth inhibition is -31%.

For `Cc1nc2ccccc2nc1NNc1ccccc1`, which growth inhibition is on record?
The growth inhibition was 0%.

same assay, conditions: S. cerevisiae rad14 strain growth inhibition; at 33.0 µM; stronger effect = higher value

Which growth inhibition does the source give for `CN(C)c1ccc(C2CC(C)(O)Oc3cc4c(cc32)OCO4)cc1` (stereo not given) here?
The growth inhibition was 27%.

Which growth inhibition does the source give for `O=P(NC1CCCCC1)(OCc1ccccc1)OCc1ccccc1` here?
The growth inhibition was 6%.

For `COc1oc(C(=O)NC2CCCCC2)c(-c2ccc(Cl)cc2)c1S(=O)(=O)c1ccccc1`, which growth inhibition is on record?
Its growth inhibition is 82% (active).

Which growth inhibition does the source give for `C[Si](C)(C)/C=C/CCNC(C#N)c1ccccc1` (stereo not given) here?
The growth inhibition was 52%.

Which growth inhibition does the source give for `CN(C)CCOC1(Cc2ccc(F)cc2)CCC(C(C)(C)C)CC1` (stereo not given) here?
The growth inhibition was 66%.

Which growth inhibition does the source give for `CC1(C)CC(=O)C(/C=N/c2nc(-c3ccccc3)cs2)=C(O)C1` here?
Its growth inhibition is 45%.

With `CC(=O)Nc1ccc2c(c1)Cc1cc(N=C3C=CC(=O)O3)ccc1-2` as the molecule, how does the growth inhibition read?
Its growth inhibition is 99% (active).

For `O=C1C=C(Cl)C(=O)C(c2ccc(Cl)cc2)=C1`, which growth inhibition is on record?
The growth inhibition was 95% (active).

For `CNCCCNc1c2ccccc2nc2cccc([N+](=O)[O-])c12`, which growth inhibition is on record?
Its growth inhibition is 96% (active).

With `CCCCCCCCCCCC(O)S(=O)(=O)O` (stereo not given) as the molecule, how does the growth inhibition read?
Its growth inhibition is 10%.

For `CC(C)OC(=O)c1ccc(CCc2cc(O)c(Br)cc2O)cc1`, which growth inhibition is on record?
The growth inhibition was 96% (active).

For `CCc1cc(O)c(Cl)c(C)c1Cl`, which growth inhibition is on record?
The growth inhibition was 34%.

With `C(=Nc1ccc(-c2cc(-c3ccccc3)nc3ccc4ccccc4c23)cc1)c1ccccc1` as the molecule, how does the growth inhibition read?
The growth inhibition was 38%.

With `CSc1nc(C)c(CCOC(C)=O)c(N=P(c2ccccc2)(c2ccccc2)c2ccccc2)n1` as the molecule, how does the growth inhibition read?
The growth inhibition was -5%.

With `CS(=O)(=O)SCc1ccc([N+](=O)[O-])cc1` as the molecule, how does the growth inhibition read?
The growth inhibition was 99% (active).

With `COC1=C(OC)C(=O)C(Sc2ccc3ccccc3c2)=CC1=O` as the molecule, how does the growth inhibition read?
Its growth inhibition is 96% (active).

Which growth inhibition does the source give for `COc1nc2c(c(=O)n1C)N=C(c1ccccc1)[C@H](C(CC(=O)c1ccccc1)c1ccccc1)C(c1ccccc1)N2` (stereo not given in full) here?
The growth inhibition was 31%.

For `Nc1cc(N)c(N=Nc2cccc3c(S(=O)(=O)O)cccc23)cc1N=Nc1cc([N+](=O)[O-])ccc1O`, which growth inhibition is on record?
Its growth inhibition is -18%.

Which growth inhibition does the source give for `Nc1ccc(F)cc1S` here?
The growth inhibition was 70% (active).

With `COc1cc(C2SCC(=O)N2c2ccc(-c3ccc(-n4c(-c5ccccc5)nc5ccccc5c4=O)cc3)cc2)ccc1O` (stereo not given) as the molecule, how does the growth inhibition read?
The growth inhibition was 11%.

With `Nc1ncnc2c1ncn2C1OC(CO)CC1O` (stereo not given) as the molecule, how does the growth inhibition read?
The growth inhibition was 76% (active).

For `COc1cc(CSc2ccc(O)cc2)cc(O)c1O`, which growth inhibition is on record?
The growth inhibition was 0%.

With `CNC(=O)OCc1c(COC(=O)NC)c2n(c1C)-c1ccc(OC)cc1CCC2` as the molecule, how does the growth inhibition read?
Its growth inhibition is 98% (active).

For `O=C(NNc1ccccc1)c1ccc(Cl)c(Cl)c1`, which growth inhibition is on record?
Its growth inhibition is 4%.

With `Cc1ccc(CC2(OCCN(C)C)CCC(C(C)(C)C)CC2)cc1` (stereo not given) as the molecule, how does the growth inhibition read?
Its growth inhibition is 92% (active).

With `C[C@]12CC[C@H](O)CC1=CC[C@@H]1C2CC[C@]2(C)C(=O)NC(=O)CC12` (stereo not given in full) as the molecule, how does the growth inhibition read?
The growth inhibition was 64%.

With `CCCC/C=C/C(C)(C(=O)OCC)C(=O)OCC` as the molecule, how does the growth inhibition read?
The growth inhibition was 3%.

With `CCc1c(Cl)c(C)cc(O)c1Cl` as the molecule, how does the growth inhibition read?
Its growth inhibition is 4%.

With `O=C(/C=C(/c1ccccc1)N1CCCCC1)c1ccccc1` as the molecule, how does the growth inhibition read?
The growth inhibition was 30%.

Which growth inhibition does the source give for `CCCC(=O)Oc1ccc(/C=N/NC(N)=S)nc1` here?
The growth inhibition was -19%.

Which growth inhibition does the source give for `CCc1nc2ccc(NCCN(C)C)c3c(=O)c4ccccc4n1c23` here?
The growth inhibition was 37%.

Which growth inhibition does the source give for `Cc1sc2ccc3ccccc3c2[n+]1C` here?
The growth inhibition was -28%.

Which growth inhibition does the source give for `COc1c(O)c(C=O)c(Br)c(C=O)c1O` here?
The growth inhibition was 42%.

Which growth inhibition does the source give for `Cc1ccc(Cl)cc1NC(=O)OCCN(C)C(=O)Nc1cc(Cl)ccc1C` here?
Its growth inhibition is -39%.

For `Cc1nc2ccccc2nc1NNc1ccccc1`, which growth inhibition is on record?
Its growth inhibition is 7%.
